Experimental findings from PubChem BioAssay (NCATS) are described below.

SMILES strings stand for the structures. Inconclusive results are not listed. Values without a mark were called inactive. Activity calls are given as the source filed them. The call rests on the fitted dose curve; in most records, active means well fitted inhibition curve with a large enough effect; inconclusive means small, poorly fitted or top-dose-only effect; inactive means no such curve, though single readings can be large or run the other way. Bridge positions count the residues as written; N and C are the ends. Square brackets hold non-standard residues; d marks the D form. Side chains are listed from the residue outwards. Peptide text beside a SMILES is read from it. * marks the point of attachment. Phg(4-OMe) = COc1ccc([C@H](N)C(=O)O)cc1; d(aIle) = CC[C@H](C)[C@@H](N)C(=O)O; d(aThr) = C[C@@H](O)[C@@H](N)C(=O)O; NMeF = CN[C@@H](Cc1ccccc1)C(=O)O; Isobutyryl = CC(C)C(=O)*
On the % scale 0 is the no-effect control and ±100 the full control effect; potency means the concentration at half of the fitted maximal effect.

This experiment is described as follows: Secretion counterscreen for inhibitors of the SERCaMP assay screened against the NCATS CANVASS Library (AID 1347390).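 Further: light from luciferase secreted into medium read as a measure of general secretion.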 The following applies: SH-SY5Y constitutive GLuc secretion, luminescence, 20 h; series mostly up to 76.6 µM; activity change, negative = inhibition: at the top concentration. The source says:
Natural products and their derivatives continue to be wellsprings of nascent therapeutic potential. However, many laboratories have limited resources for biological evaluation, leaving their previously isolated or synthesized compounds largely or completely untested. To address this issue, the Canvass library of natural products was assembled (https://tripod.nih.gov/canvass), in collaboration with academic and industry researchers, for quantitative high-throughput screening (qHTS) across a diverse set of cell-based and biochemical assays. The pure (>85% purity by liquid chromatography/mass spectrometry [LC/MS]) Canvass library of 346 natural products were submitted by 45 academic laboratories and companies around the world. We collected pure natural products to circumvent deconvolution and structure elucidation due to time and resource limitations. The library was formatted into 1536-well plates and evaluated in 50 qHTS (in an 11-pnt concentration series) bioassays with broad scope of disease-relevant mechanisms. The resulting data set from 50 different assays was then systematically analyzed to identify overall trends and specific natural products with interesting biological activities. Reported herein are the results of each individual qHTS and their corresponding assay protocol. Compounds that interfere with the secretory pathway can show activity in the SERCaMP assay. This type of false positive is identified using a constitutively secreted GLuc reporter. National Center for Advancing Translational Sciences (NCAwsTS), Rockville, MD National Institute of Health (NIH), Bethesda, Maryland
SERCaMP secretion assay protocol: 1. In a white-solid bottom 1536-well tissue culture plate (Corning 7494), 5 uL of SH-SY5Y-GLuc STOP cells were dispensed using a Multidrop Combi (Thermo Fisher Scientific) at a final concentration of 1000 cells / well. 2. The assay plates were incubated for 4 hours at 37C, 5% CO2, 95% humidity to acclimate and attach. 3. […] of compounds (in DMSO; columns 5-48), and positive control Brefeldin A (1 mM; 1:2 dilution; 16-points; n = 2; column 2, rows 1-32) were pin transferred into the assay plates using the Kalypsis pin tool (Wako USA) equipped with a 1536-well pin heads. This yields a final concentration range of 0.0001 - 4.6 uM for the Brefeldin A and 0.001 - 77 uM for the compounds. 4. The assay plates were incubated for 20 hours at 37C, 5% CO2, 95% humidity. 5. After incubation, 1 uL of (7x) substrate Coelenterazine (diluted 1:200 in Pierce Glow Assay buffer) was dispensed into columns 1 - 48, rows 1 - 32. 6. The plates were centrifuged for 5 seconds at 1000 rpm. 7. Luminescence signal was obtained via the ViewLux plate reader (Perkin Elmer) using the clear emission filter and 1x binning, 5 seconds exposure settings.
On to `CC[C@H](C)[C@H]1NC(=O)[C@@H](NC(=O)C(C)C)[C@@H](C)OC(=O)[C@H](COC(=O)CNC(C)=O)NC(=O)[C@@H]([C@@H](C)O)NC(=O)[C@H](Cc2ccccc2)N(C)C(=O)[C@H](c2ccc(OC)cc2)NC1=O` (Isobutyryl-T[d(aIle)][Phg(4-OMe)][NMeF][d(aThr)]S([Gly-Ac]); ester 1-C), for which the “activity change, negative = inhibition” value is -33.1%.

In the case of `COc1cc2c(cc1OC)[C@@H](c1ccc3c(c1)OCO3)C(C)C(C)C2=O` (stereo not given in full), the “activity change, negative = inhibition” value was -35.5%.

As for `C=C[C@](Cl)(CBr)CCC=C(C)C`, the “activity change, negative = inhibition” value was -27.3%.

Take `COC(=O)C1=C[C@]23C[C@@H](C)CC[C@@H]2[C@@]2(C)CC[C@@H](C(C)C)[C@@](O)(O3)[C@@H]12`: the “activity change, negative = inhibition” value was -4.32%.

As to `C/C=C/[C@H]1[C@H]2C(=O)c3c(O)c(C)c(O)c(C)c3[C@]1(C(=O)O)C(=O)C=C2C`, the “activity change, negative = inhibition” value is 5.35%.

On to `CO[C@@H]1[C@H](O)[C@@H](C)O[C@@H](OC[C@@H]2C(C)OC(=O)/C=C/[C@H](C)C(O[C@@H]3O[C@H](C)CC4(OC(=O)O[C@@H]4C)C3O)[C@@H](C)CC(C)C(=O)/C=C/[C@H]3OC23)[C@@H]1OC` (stereo not given in full), for which the “activity change, negative = inhibition” value is -83.1%.

As for `C=C1C[C@H]2O[C@@H]3[C@@H]4[C@H](CC[C@@](C)(O)[C@@H]42)[C@H](C)COC3(C)[C@@H](OC(=O)CCCCCCC)C[C@H]1O` (stereo not given in full), the “activity change, negative = inhibition” value was -37.1%.

As for `C/C(=C\[C@H](C)C(=O)C[C@H](O)CC1CC(=O)NC(=O)C1)[C@@H]1OC(=O)CCCC/C=C/[C@@H](O)C[C@@H]1C`, the Potency was 9.65 µM (active).

As to `C[C@H](CCC(O)C(C)(O)CO)[C@@]1(O)CC[C@@]2(C)C3=C(CC[C@@]21C)[C@@]1(C)CCC(OC(=O)CCC(=O)O)C(C)(C)[C@@H]1CC3` (stereo not given in full), the “activity change, negative = inhibition” value is 19.4%.

Consider `CC[C@H](O)CCCCC[C@@H]1NC(=O)[C@H]2CCCCN2C(=O)[C@H]([C@H](C)CC)NC(=O)[C@H](Cc2cn(OC)c3ccccc23)NC1=O`, for which the “activity change, negative = inhibition” value is 102%.

`C[C@@]12CCC[C@@](C)(C(=O)OP(=O)(O)OC[C@H]3O[C@@H](n4cnc5c(N)ncnc54)[C@H](O)[C@@H]3O)[C@H]1C[C@@H](O)[C@@]13C[C@@H](CC[C@@H]21)[C@](C)(O)C3`: the “activity change, negative = inhibition” value was 27.5%.

Take `CCCc1c2c([nH]c(=O)c1C)C(=O)c1[nH]c(=O)c(C)c(CCC)c1C2=O`: the “activity change, negative = inhibition” value is 61.7%.

In the case of `Cc1occ2c1C(=O)c1c(cc(O)c(O)c1O)C2=O`, the “activity change, negative = inhibition” value is -12.1%.

For the compound `Cc1cc(O)cc2c1C(=O)c1c(O)cc(O)cc1C2=O`, the “activity change, negative = inhibition” value is -1.17%.

For `CO[C@H]1[C@@H](OC(=O)/C(C)=C\[C@@H]2O[C@@H]2[C@H]2O[C@H]2C)[C@H](O)[C@H](OCC23C[C@@H]4[C@H](C)CC[C@H]4C4(C=O)CC2C=C(C(C)C)C34C(=O)O)O[C@@H]1C` (stereo not given in full), the “activity change, negative = inhibition” value was -4.16%.

Consider `C=C(C)CC[C@H](Cc1c(O)cc(O)c2c1O[C@H](c1ccc(O)cc1)CC2=O)C(=C)C`, for which the “activity change, negative = inhibition” value was 3.45%.

Turning to `CCC(=O)N[C@@H](C[C@H](C)C(Cl)(Cl)Cl)C(=O)N1C(=O)C=C(OC)[C@@H]1C[C@H](C)CCl`, the “activity change, negative = inhibition” value is -11.3%.

As to `CC(C)C[C@@H]1c2c(O)c(C=O)c(O)c(C=O)c2O[C@]2(C)C=C[C@@H](C(C)C)C[C@H]12`, the “activity change, negative = inhibition” value is -11.9%.

Take `Cc1cc(C)c(O)c(C(=O)CC2CC(=O)NC(=O)C2)c1`: the Potency is 6.09 µM (active).

For `C[C@@]1(CCC(=O)Nc2c(O)ccc(C(=O)O)c2O)C(=O)C=C[C@]23C[C@H]4C[C@H](O[C@@]4(C)C2)C31` (stereo not given in full), the “activity change, negative = inhibition” value is 15.1%.

Consider `O=C1CC(c2ccc(O)cc2)Oc2cc(O)ccc21` (stereo not given), for which the “activity change, negative = inhibition” value was -8.52%.

`CC(C)[C@]12CC[C@@]3(C)[C@H](C)CC[C@H](O)[C@@]3(CC1)c1cc3c(cc12)[nH]c1ccccc13`: the “activity change, negative = inhibition” value was -6.34%.

For `CC(=O)O[C@H]1c2ccccc2-c2c3c(cc4c2[C@@H]1N(C(C)=O)CC4)OCO3`, the “activity change, negative = inhibition” value was -8.97%.

As to `C=C[C@]1(C)CC[C@@H]([C@H](C)C(=O)/C=C/C(C)(C)O)O1`, the “activity change, negative = inhibition” value was -22.5%.

With `C/C(=C\[C@H](C)C(=O)C[C@H](O)CC1CC(=O)NC(=O)C1)[C@@H]1OC(=O)CCCC/C=C/C[C@@H](O)[C@@H]1C`, the Potency was 12.2 µM (active).

In the case of `CO[C@@H](C[C@@H](C)[C@@H](O)/C=C/C=C/CNC(=O)C(C)(C)[C@H](O)\C(C)=C/C=C\C=C\Cc1cnco1)[C@]1(O)[C@@H](C)C(=O)N(C)[C@@]12COC2=O`, the “activity change, negative = inhibition” value is -2.22%.

In the case of `CC(C)=CCC[C@]12c3cc4c(cc3CC[C@@]1(C)[C@H](C)CC[C@@H]2O)[nH]c1ccccc14`, the “activity change, negative = inhibition” value is 4.37%.

As for `C=C1CCC2C(C)(C(=O)O)CCC(CC/C(C)=C/C(=O)NC(CCC(N)=O)C(=O)O)[C@@]2(C)C1` (stereo not given in full), the “activity change, negative = inhibition” value is -29.8%.

On to `COc1c(O)cc(O)c2c(=O)cc(-c3ccccc3)oc12`, for which the “activity change, negative = inhibition” value was -27.3%.

On to `CN1CC[C@@]23c4ccccc4N[C@@H]1[C@@]21CCN(C)[C@@H]3Nc2ccccc21`, for which the “activity change, negative = inhibition” value is -7.32%.

With `O=C1CC(c2ccc(O)cc2)Oc2cc(O)cc(O)c21` (stereo not given), the “activity change, negative = inhibition” value was -26.3%.

With `C[C@@H]1CC[C@]2(C(=O)O)CC[C@]3(C)C(=C2[C@H]1C)CC[C@@H]1[C@@]2(C)CC[C@H](O)C(C)(C)[C@@H]2CC[C@]13C`, the “activity change, negative = inhibition” value was 57.2%.

As for `C=C1C[C@]23C=CC(=O)[C@@](C)(CCCC(C)C(=O)N[C@@H](CO)C(=O)O)[C@@H]2C[C@@H]1CC3` (stereo not given in full), the “activity change, negative = inhibition” value was -28.5%.

`CN1CC[C@]2(c3cccc4c3N[C@H]3N(C)CC[C@@]43[C@]34CCN(C)[C@H]3Nc3ccccc34)c3ccccc3N[C@H]12`: the Potency is 19.3 µM (active).

On to `CN1CC[C@]23c4ccccc4N[C@H]1[C@]21CCN(C)[C@H]3Nc2ccccc21`, for which the “activity change, negative = inhibition” value was -4.8%.

On to `O=C1CCC(=O)N(O)CCCCCNC(=O)CCC(=O)N(O)CCCCCNC(=O)CCC(=O)N(O)CCCCCN1`, for which the “activity change, negative = inhibition” value was 30.1%.

Turning to `C[n+]1cc2cc(C(N)=O)[nH]c3c(=N)c(Cl)c(N)c1c23`, the “activity change, negative = inhibition” value was -28.1%.

Take `COc1cc(C2OCC3C(c4ccc(O)c(OC)c4)OCC23)ccc1O` (stereo not given): the activity change, negative = inhibition is 27.5% [at 15.3 µM].

On to `CCC(=O)CCCCC[C@@H]1NC(=O)[C@H]2CCCCN2C(=O)[C@H](C(C)C)NC(=O)[C@H](Cc2cn(OC)c3ccccc23)NC1=O`, for which the “activity change, negative = inhibition” value is 223%.

For the compound `COc1cc2c(c(O)c1O)C(=O)c1c(coc1C)C2=O`, the Potency is 27.2 µM (active).
